Screens as filed in PubChem.
Cruzain inh Det: blocks cruzain activity in presence of Triton detergent; AID 1478; Potency, µM, for the others: max response, negative = inhibition, actives largely listed as inhibitors; P25779; hit rate 0.43% among 200,000; purified cruzain, Z-FR-AMC fluorescence, 0.01% Triton;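 further: plate controls were neutral wells for no effect and buffer without enzyme for full effect; nearly all actives have a fitted effect of over 40% in size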
Target sequence (P25779 123-467 limits assumed): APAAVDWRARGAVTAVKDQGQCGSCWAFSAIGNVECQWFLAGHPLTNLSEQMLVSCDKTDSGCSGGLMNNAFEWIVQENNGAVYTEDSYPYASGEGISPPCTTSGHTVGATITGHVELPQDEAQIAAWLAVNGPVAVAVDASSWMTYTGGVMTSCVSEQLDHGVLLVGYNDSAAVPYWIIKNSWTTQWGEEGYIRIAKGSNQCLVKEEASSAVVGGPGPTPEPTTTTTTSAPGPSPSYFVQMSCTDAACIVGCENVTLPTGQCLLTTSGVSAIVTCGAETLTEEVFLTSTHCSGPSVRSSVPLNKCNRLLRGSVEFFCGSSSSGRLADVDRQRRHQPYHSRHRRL
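Detergent-containing arm of a paired screen for aggregation-based inhibition: 0.01% Triton X-100 present. Cruzain at 1.5 nM cleaved 2 uM Z-FR-AMC at pH 5.5 with 5 mM DTT; AMC fluorescence gain over 60 s measured activity.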
Cruzain noTriton: blocks cruzain activity in detergent-free assay. P25779. purified cruzain, Z-FR-AMC fluorescence, no detergent. Potency, µM, inactives show max response, negative = inhibition, usual class: inhibitors. hit rate 2.3% among 200,000. AID 1476;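 further: plate controls were enzyme without inhibitor for no effect and buffer without enzyme for full effect; nearly all actives have a fitted effect of over 40% in size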
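Detergent-free condition (0.00005% Triton X-100) in acetate buffer pH 5.5 with DTT. 1.5 nM enzyme and compound were pre-mixed 15 min, then 2 uM Z-FR-AMC substrate added; reaction progress from fluorescence change between first and third reads (60 s).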
* hit, by the source's call; ? = inconclusive. Compounds with a hit are over-represented: about 2.6% of the library has one in this group of screens. The call rests on the fitted dose curve; in most records, active means well fitted curve in the direction sought with a large enough effect; inconclusive means small, poorly fitted or top-dose-only effect, or another doubt; inactive means no such curve, though single readings can be large; an effect the other way counts as inactive or inconclusive. Potency means the concentration at half of the fitted maximal effect.

SMILES | Cruzain inh Det | Cruzain noTriton
CC(=O)N1CCN(c2ccccc2NC(=O)c2cc(Br)ccc2Cl)CC1 | -2% | 3%
CC(Oc1ccc2c(-c3ccccc3)cc(=O)oc2c1)C(=O)O (stereo not given) | -1% | -4%
CCN(CC)CCCCn1c(-c2ccccc2)nc2c(NCCOC)nc(C)nc21 | -8% | -5%
C[C@@H](C(=O)Nc1ccc2ccccc2c1)[C@@H]1C[C@@]1(C)[C@@H](NC(=O)Oc1ccc(F)cc1)c1ccccc1 | 3% | 7.9µM*
C[C@H]1C(c2ccccc2)=NN(c2ccccc2)[C@@H]1CO | 2% | -27%
Cc1ccn2c(Nc3c(C)cccc3C)c(-c3ccc(Cl)s3)nc2c1 | -12% | 10µM*
COc1ccccc1CNC(=O)c1ccc2nc3[nH]c4ccccc4c3nc2c1 | -3% | ?
N#C/C(=C\c1ccc(-c2ccc([N+](=O)[O-])cc2Br)o1)C(=O)N1CCN(c2ccccc2)CC1 | -4% | 13µM*
FC(F)(F)c1ccccc1-c1cc(NCc2cccs2)ncn1 | -1% | 7%
COc1ccc(/C=N/NC(=O)c2ccc(Cn3cc([N+](=O)[O-])cn3)o2)cc1O | -6% | -21%
O=C(NC(=S)Nc1nc(-c2ccccc2)cs1)c1cccs1 | -4% | ?
COc1ccccc1NC(=O)C1=C(C)Nc2c(C(=O)Nc3cccc(C)c3)cnn2C1c1ccccc1C (stereo not given) | -5% | ?
CN1/C(=C\C(=O)COC(=O)CN2C(=O)C3CC=CCC3C2=O)C(C)(C)c2ccccc21 (stereo not given) | -8% | 9%
Cc1ccc(C2=N/C(=C\c3cccnc3)C(=O)O2)cc1 | 14µM* | 13µM*
Cc1ccc2nc(-c3ccc(NC(=O)COC(=O)c4ccc([N+](=O)[O-])o4)cc3)sc2c1 | -6% | 16µM*
Cc1ccc(C(=O)NCC(=O)OCC(=O)c2ccc3c(c2)OCCO3)cc1C | 13µM* | 13µM*
CC(C)=CCc1c2c(c3occ(-c4ccc(O)cc4)c(=O)c3c1O)C=CC(C)(C)O2 | -9% | ?
Cc1cccc(C(=O)Nc2sc3c(c2C(=O)NCc2ccco2)CCCC3)c1 | 3% | -9%
COc1cc(Nc2ncc3c(n2)CCN(Cc2cc(Br)cs2)C3)cc(OC)c1 | -8% | 25µM*
COC(=O)CSc1nnc(-c2ccccc2OC)n1-c1ccc(C)cc1 | 2% | -20%
NC(=O)NCCS[C@H]1CCCC[C@@H]1O | 3% | -1%
COc1ccccc1Nc1nc(-c2ccccc2Cl)c2cc(Br)ccc2n1 | 4% | 18%
Cc1c(Cl)cccc1NC(=O)Nc1nnc(N(C)C2CCCCC2)s1 | -7% | ?
O=c1cc(-c2ccc(O)c(O)c2)oc2ccccc12 | -24% | ?
CCOC(=O)c1c(NC(=O)CSc2nc3ccccc3s2)sc(C(C)=O)c1C | -2% | -25%
SMILES | Cruzain inh Det | Cruzain noTriton
COc1ccc(CNC(=O)[C@H](C)[C@H]2C[C@]2(C)[C@H](NC(=O)OCc2ccccc2)c2ccccc2)cc1OC | 1% | 28%
COC(=O)c1ccc(NC(=S)NC(=O)c2cc(-c3ccccc3)nc3ccccc23)cc1 | -2% | 10µM*
Cc1cccc(C)c1Nc1nnc(SCc2nc3ccccc3s2)s1 | -8% | 32µM*
C=CCn1c(=N)c(C#N)cc2c(=O)n3ccccc3nc21 | 28µM* | ?
CC(=O)N[C@@H](c1ccccc1)[C@]1(C)C[C@H]1[C@@H](C)C(=O)Nc1ccc2ccccc2c1 | -2% | ?
O=C(CSc1nc2ccccc2c(=O)n1-c1ccc(Cl)cc1)N/N=C/C=C/c1ccccc1[N+](=O)[O-] | -3% | 10µM*
OC[C@@H]1[C@@H](c2ccc(F)cc2)C(c2ccc(F)cc2)=NN1c1ccccc1 | -3% | 20µM*
CCCCn1c(SCC(=O)NCc2cccs2)nc2c1c(=O)n(C)c(=O)n2C | 7% | 4%
CCCCC/C=C\C[C@@H]1O[C@H]1C(O)/C=C\C/C=C\CCCC(=O)O (stereo not given in full) | 1% | -9%
Fc1ccc(N2CCN(c3ncnc4[nH]ncc34)CC2)cc1 | 0% | -7%
O=c1/c(=C\c2ccc(O)cc2)sc2n1C(c1ccccc1)C(c1ccccc1)=NN=2 (stereo not given) | -3% | 25µM*
COc1ccc(OCC(=O)Nc2ccc(O)c(-c3nc4ccccc4s3)c2)cc1 | -2% | 3%
O=c1cnc2cnc(Oc3ccccc3)nc2n1Cc1cccs1 | -2% | -1%
COC(=O)c1ccc(NC(=O)CCc2c(C)nn(-c3ccc(N4CCCCC4)nn3)c2C)cc1 | -6% | 19%
Cc1sc2cc3c(c(C(=O)c4ccccc4)[n+]2c1C)-c1cccc2cccc-3c12 | -16% | -29%
O=c1ccsn1Cc1ccccc1 | ? | 13µM*
COc1ccc(C(=O)NCC(=O)N=Nc2c(O)n(Cc3ccccc3)c3ccccc23)cc1OC | -6% | 13%
Cc1ccc(-c2nnn3c2nc(NCC(C)c2ccccc2)c2ccccc23)cc1 (stereo not given) | 0% | 5µM*
COc1ccc(C2c3c(ccc4ccccc34)Oc3ncn4nc(Cc5ccc(OC)c(OC)c5)nc4c32)cc1 (stereo not given) | -1% | 3%
Cc1cc(N/N=C/c2c(O)ccc3ccccc23)nc(-c2ccccc2O)n1 | 0% | 16µM*
CCOC(=O)c1ccc(NC(=O)c2cc3sccc3n2Cc2ccc(Cl)cc2)cc1 | 2% | 10µM*
CCOC(=O)c1c(C)[nH]c(C)c1S(=O)(=O)N1CCCC(C(=O)Nc2ccc(C)c(N(C)C)c2)C1 (stereo not given) | 1% | 6%
CCOc1ccc(-n2c(=O)cc(N3CCN(c4ccccc4)CC3)[nH]c2=O)cc1 | 2% | 2µM*
